Inconclusive results are not listed. Active and inactive are the calls of the source. Unless noted, calls come from the whole dose curve; as a rule, active = well fitted curve in the direction sought with a large enough effect in the repeat runs; inconclusive = weak or mixed curves; inactive = no such curve, though single readings can be large; an effect the other way counts as inactive or inconclusive.
Experiments:
[1] = biological target: Peroxisome proliferator-activated receptor delta (Homo sapiens) (UniProt Q03181); experiment: qHTS assay to identify small molecule agonists of the peroxisome proliferator-activated receptor delta (PPARd) signaling pathway (AID 743212; calls by dose curve;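 note: HEK293H cells with PPARd UAS beta-lactamase reporter GeneBLAzer system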); settings: HEK293H PPARd-UAS-bla, beta-lactamase FRET ratio, 17 h; series mostly up to 62.6 µM
Sequence of Peroxisome proliferator-activated receptor delta (Homo sapiens) (Q03181 whole entry, looked up): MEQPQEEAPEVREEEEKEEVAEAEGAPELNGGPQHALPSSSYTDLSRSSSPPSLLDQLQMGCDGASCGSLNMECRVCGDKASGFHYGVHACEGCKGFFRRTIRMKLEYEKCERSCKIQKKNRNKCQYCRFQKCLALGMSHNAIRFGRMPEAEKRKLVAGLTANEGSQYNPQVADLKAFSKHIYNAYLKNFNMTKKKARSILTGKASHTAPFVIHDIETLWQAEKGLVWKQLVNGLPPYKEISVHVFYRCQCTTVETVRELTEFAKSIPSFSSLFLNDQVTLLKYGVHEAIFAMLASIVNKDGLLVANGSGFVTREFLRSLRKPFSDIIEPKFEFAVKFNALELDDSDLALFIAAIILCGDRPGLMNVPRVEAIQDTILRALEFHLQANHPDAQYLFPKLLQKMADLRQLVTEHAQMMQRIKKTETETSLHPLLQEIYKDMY
Summary of the method: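 Steps: seed PPARd-bla HEK293H cells; incubate 5 h, 37 C, 5% CO2; add compounds in DMSO; incubate, 37 C; add LiveBLAzer B/G FRET substrate; hold 2 h at room temperature; measure fluorescence.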

[2] = qHTS assay to identify small molecule antagonists of the peroxisome proliferator-activated receptor delta (PPARd) signaling pathway - cell viability counter screen (AID 743213); settings: PPARd-bla HEK293H viability, CellTiter-Glo luminescence, 17 h; series mostly up to 62 µM; note: nearly all actives have a fitted effect of over 50% in size
Summary of the method: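 CellTiter-Glo was added to PPARd-bla HEK293H wells following 17 h compound treatment in the presence of 300 nM L165041. Luminescence was recorded after 30 min at room temperature.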

[3] = qHTS assay to identify small molecule antagonists of the farnesoid-X-receptor (FXR) signaling pathway - cell viability counter screen (AID 743221; active = well fitted cell-killing curve with a large enough effect in the repeat runs, not every such curve was filed as active; note: nearly all actives have a fitted effect of over 50% in size); settings: FXR-bla HEK293T viability, CellTiter-Glo luminescence, 16 h; series mostly up to 62.6 µM
Summary of the method: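 Quantitative HTS of the Tox21 10K library run in parallel with the beta-lactamase reporter read. HEK 293T cells carrying a UAS-driven bla reporter got compound and 50 uM CDCA (final) for 16 h; ATP-based luminescence followed.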

[4] = biological target: Vitamin D3 receptor (Homo sapiens) (UniProt P11473); experiment: qHTS assay to identify small molecule agonists of the vitamin D receptor (VDR) signaling pathway (AID 743222; calls by dose curve); settings: HEK293T VDR-UAS-bla, beta-lactamase FRET ratio, 16 h; series mostly up to 63.5 µM
Sequence of Vitamin D3 receptor (Homo sapiens) (P11473 whole entry, looked up): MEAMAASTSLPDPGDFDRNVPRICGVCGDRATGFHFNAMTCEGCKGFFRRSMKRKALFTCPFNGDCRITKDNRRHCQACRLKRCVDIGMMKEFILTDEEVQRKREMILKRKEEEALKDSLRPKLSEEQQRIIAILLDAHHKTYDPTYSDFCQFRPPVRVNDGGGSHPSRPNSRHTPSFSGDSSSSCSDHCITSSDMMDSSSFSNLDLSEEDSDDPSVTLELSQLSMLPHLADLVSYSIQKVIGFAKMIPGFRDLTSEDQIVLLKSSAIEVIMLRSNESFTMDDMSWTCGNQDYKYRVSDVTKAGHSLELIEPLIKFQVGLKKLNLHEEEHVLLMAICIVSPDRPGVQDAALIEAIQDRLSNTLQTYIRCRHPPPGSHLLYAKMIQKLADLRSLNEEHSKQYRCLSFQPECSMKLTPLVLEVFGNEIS
Summary of the method: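 Agonist mode, beta-lactamase reporter: fluorescence from LiveBLAzer B/G FRET substrate (2 h, room temperature) read after 16 h compound treatment at 37 C of VDR-bla cells, which were pre-incubated 4 h after seeding.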

[5] = qHTS assay to identify small molecule agonists of the vitamin D receptor (VDR) signaling pathway - cell viability counter screen (AID 743224); settings: VDR-bla HEK293T viability, CellTiter-Glo luminescence, 16 h; series mostly up to 62.6 µM; note: nearly all actives have a fitted effect of over 50% in size; note: potency is the fitted concentration of half-maximal effect
Summary of the method: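 Counter screen run in the same wells as the VDR-bla reporter assay: CellTiter-Glo luminescence, 30 min at room temperature, after 16 h compound treatment at 37C of cells pre-plated for 4 h.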

[6] = qHTS assay to identify small molecule antagonists of the vitamin D receptor (VDR) signaling pathway - cell viability counter screen (AID 743225); settings: VDR-bla HEK293T viability, CellTiter-Glo luminescence, 16 h; series mostly up to 61 µM; note: nearly all actives have a fitted effect of over 50% in size
Summary of the method: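 Cells (VDR-UAS-bla HEK 293T) are plated, rested 4 h at 37C, dosed with compound and 3 nM final 1-alpha,25-dihydroxy vitamin D3, and incubated 16 h. Viability is taken from CellTiter-Glo luminescence in the reporter wells.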

[7] = qHTS assay to identify small molecule agonists of the NFkB signaling pathway - cell viability counter screen (AID 1159515; calls by dose curve; note: nearly all actives have a fitted effect of over 55% in size); settings: NFkB-bla ME-180 viability, CellTiter-Glo luminescence, 5 h; series mostly up to 61 µM
Summary of the method: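 Read by CellTiter-Glo luminescence (30 min, room temperature) in the wells also used for the beta-lactamase FRET read. ME-180 NFkB-bla cells at 2,000 per well were plated overnight, then exposed to compound for 5 hr at 37 C.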

[8] = qHTS assay to identify small molecule agonists of the endoplasmic reticulum stress response signaling pathway (AID 1159516; active = well fitted activation curve with a large enough effect in the signal ratio in the repeat runs, not every such curve was filed as active; the % refers to the signal ratio); settings: ESRE-bla HeLa, ER stress beta-lactamase reporter, 5 h; series mostly up to 61 µM
Summary of the method: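 Ratiometric FRET readout (405 nm excitation; 460 and 530 nm emission) of a beta-lactamase gene driven by the ER stress response element, after 2 hr substrate loading. HeLa ESRE-bla cells were seeded overnight and treated with compounds for only 5 hr at 37 C.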

[9] = qHTS assay to identify small molecule agonists of the endoplasmic reticulum stress response signaling pathway - cell viability counter screen (AID 1159517; calls by dose curve; note: nearly all actives have a fitted effect of over 50% in size); settings: ESRE-bla HeLa viability, CellTiter-Glo luminescence, 5 h; series mostly up to 61 µM
Summary of the method: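 After overnight attachment, ESRE-bla HeLa cells were treated with Tox21 library compounds for 5 hr. CellTiter-Glo luminescence, read 30 min post-addition at room temperature, reported viability.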

[10] = qHTS assay to identify small molecule antagonists of the retinoid-related orphan receptor gamma (ROR-gamma) signaling pathway - cell viability counter screen (AID 1159520); settings: Tet-on RORgamma CHO cells viability, ATP luminescence, 16 h; series mostly up to 92.4 µM; note: nearly all actives have a fitted effect of over 50% in size; note: potency is the fitted concentration of half-maximal effect
Summary of the method: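 Cytotoxicity was read from cellular ATP (CellTiter-Glo luminescence) after 16 hr at 37 C with 1 uM doxycycline induction. The inducer was added 2 hr after compound transfer to Tet-on ROR gamma CHO cells.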

[11] = biological target: Nuclear receptor ROR-gamma (Homo sapiens) (UniProt P51449); experiment: qHTS assay to identify small molecule antagonists of the retinoid-related orphan receptor gamma (ROR-gamma) signaling pathway (AID 1159521; note: nearly all actives have a fitted effect of over 50% in size; note: potency is the fitted concentration of half-maximal effect); settings: Tet-on RORgamma CHO cells, RORE-luciferase, 16 h; series mostly up to 92.4 µM
Summary of the method: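 RORγ antagonism is scored from reduced reporter luminescence in Tet-on CHO cells. Induction used 1 uM final doxycycline hyclate for 16 h at 37 C, following a 2 h compound exposure.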

[12] = qHTS assay to identify small molecule agonists of the peroxisome proliferator-activated receptor delta (PPARd) signaling pathway - cell viability counter screen (AID 743211); settings: PPARd-bla HEK293H viability, CellTiter-Glo luminescence, 17 h; series mostly up to 62.6 µM; note: nearly all actives have a fitted effect of over 55% in size; note: potency is the fitted concentration of half-maximal effect
Summary of the method: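 Viability of GeneBLAzer PPARd UAS-bla HEK293H cells was assessed after 17 h compound incubation at 37C, using CellTiter-Glo reagent added after the reporter read and luminescence recorded 30 min later.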

[13] = biological target: Peroxisome proliferator-activated receptor delta (Homo sapiens) (UniProt Q03181); experiment: qHTS assay to identify small molecule antagonists of the peroxisome proliferator-activated receptor delta (PPARd) signaling pathway (AID 743215; active = well fitted inhibition curve with a large enough effect in the signal ratio in the repeat runs, not every such curve was filed as active; the % refers to the signal ratio;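 note: cells stimulated with agonist L165041 at 300 nM final during compound exposure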); settings: HEK293H PPARd-UAS-bla, beta-lactamase FRET ratio, antagonist, 17 h; series mostly up to 62 µM
Summary of the method: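 Agonist L165041 (300 nM final) added with compound to PPARd-bla HEK293H UAS-bla reporter cells; 17 h incubation at 37 C. Read-out: LiveBLAzer FRET substrate, 2 h at room temperature, fluorescence intensity.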

[14] = biological target: Bile acid receptor (Homo sapiens) (UniProt Q96RI1); experiment: qHTS assay to identify small molecule antagonists of the farnesoid-X-receptor (FXR) signaling pathway (AID 743217; active = well fitted inhibition curve with a large enough effect in the signal ratio in the repeat runs, not every such curve was filed as active; the % refers to the signal ratio); settings: HEK293T FXR-UAS-bla, beta-lactamase ratio, CDCA-stimulated, 16 h; series mostly up to 62.6 µM
Sequence of Bile acid receptor (Homo sapiens) (Q96RI1 whole entry, looked up): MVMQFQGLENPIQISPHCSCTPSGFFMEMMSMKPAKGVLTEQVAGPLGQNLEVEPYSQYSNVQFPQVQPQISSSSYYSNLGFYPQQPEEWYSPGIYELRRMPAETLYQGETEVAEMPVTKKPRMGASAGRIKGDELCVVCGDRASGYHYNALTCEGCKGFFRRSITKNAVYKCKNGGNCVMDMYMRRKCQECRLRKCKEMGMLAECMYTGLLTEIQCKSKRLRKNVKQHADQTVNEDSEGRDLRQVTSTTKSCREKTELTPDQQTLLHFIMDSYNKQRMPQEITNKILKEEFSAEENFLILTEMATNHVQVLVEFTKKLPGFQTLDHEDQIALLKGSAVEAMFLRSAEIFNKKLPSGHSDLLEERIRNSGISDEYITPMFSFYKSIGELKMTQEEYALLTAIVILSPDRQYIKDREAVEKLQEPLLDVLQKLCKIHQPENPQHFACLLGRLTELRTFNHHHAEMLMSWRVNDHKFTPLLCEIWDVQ
Summary of the method: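 Antagonist mode: chenodeoxycholic acid at 50 uM final stimulates a UAS-driven beta-lactamase reporter in HEK 293T FXR-bla cells during 16 h, 37C compound exposure. Read-out is FRET substrate fluorescence after 2 h at room temperature.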

[15] = qHTS assay to identify small molecule agonists of the farnesoid-X-receptor (FXR) signaling pathway - cell viability counter screen (AID 743218); settings: FXR-bla HEK293T viability, CellTiter-Glo luminescence, 16 h; series mostly up to 62.6 µM; note: nearly all actives have a fitted effect of over 45% in size
Summary of the method: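 Viability counter screen in the same wells: CellTiter-Glo luminescence, 30 min room-temperature incubation, measured after the beta-lactamase read. Cells were GeneBLAzer FXR-UAS-bla HEK 293T, compound-treated 16 h at 37C.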

[16] = biological target: Bile acid receptor (Homo sapiens) (UniProt Q96RI1); experiment: qHTS assay to identify small molecule agonists of the farnesoid-X-receptor (FXR) signaling pathway (AID 743220; active = well fitted activation curve with a large enough effect in the signal ratio in the repeat runs, not every such curve was filed as active; the % refers to the signal ratio); settings: HEK293T FXR-UAS-bla, beta-lactamase FRET ratio, 16 h; series mostly up to 62.6 µM
Summary of the method: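 FXR-UAS-bla HEK 293T cells carrying a UAS-driven beta-lactamase reporter were plated for 5 h at 37C/5% CO2, then exposed to DMSO-dissolved Tox21 10K compounds for 16 h at 37C. A LiveBLAzer B/G FRET substrate was loaded for 2 h at room temperature before fluorescence reading.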

[17] = biological target: Vitamin D3 receptor (Homo sapiens) (UniProt P11473); experiment: qHTS assay to identify small molecule antagonists of the vitamin D receptor (VDR) signaling pathway (AID 743223; active = well fitted inhibition curve with a large enough effect in the signal ratio in the repeat runs, not every such curve was filed as active; the % refers to the signal ratio); settings: VDR-UAS-bla HEK293T, beta-lactamase FRET ratio, 16 h; series mostly up to 61 µM
Summary of the method: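 Fluorescence from LiveBLAzer B/G FRET substrate, read after 2 h at room temperature, reflects beta-lactamase reporter activity in VDR-bla cells treated 16 h at 37C with compounds and agonist 1alpha,25-dihydroxyvitamin D3 (3 nM final).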

[18] = qHTS assay to identify small molecule agonists of the AP-1 signaling pathway - cell viability counter screen (AID 1159525; calls by dose curve; note: nearly all actives have a fitted effect of over 55% in size); settings: ME-180 AP-1-bla cells viability, ATP luminescence, 5 h; series mostly up to 76.8 µM
Summary of the method: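 Intracellular ATP by Cell Titer Glo luminescence (30 min, RT) in the same ME-180 AP-1-bla wells after the 5 h compound exposure at 37 °C. Normalised to tetra n-octyl ammonium bromide and DMSO controls.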

[19] = qHTS assay to identify small molecule agonists of the AP-1 signaling pathway (AID 1159526; calls by dose curve); settings: ME-180 (cervical carcinoma) AP-1-bla reporter, beta-lactamase FRET ratio, 5 h; series mostly up to 76.8 µM

Measured: Potency

c1cc[c]([Hg][c]2ccccc2)cc1
active: [5] 49 µM | [10] 27.3 µM | [11] 19.3 µM
inactive: [1] | [2] | [3] | [4] | [6] | [7] | [8] | [9]

CC(C)CC(N(C)C)C1(c2ccc(Cl)cc2)CCC1 (configuration not stated)
not listed: [5] | [7]
inactive: all other assays above

CCc1cc2c(s1)-n1c(C)nnc1CN=C2c1ccccc1Cl
not listed: [4] | [12] | [16]
inactive: all other assays above

CNC(=O)Oc1c(C(C)(C)C)cc(C)cc1C(C)(C)C
not listed: [4] | [11]
inactive: all other assays above

CC1=C(C(=O)Nc2ccccc2)S(=O)(=O)CCO1
active: [12] 54.9 µM | [11] 27.3 µM
inactive: [7] | [8] | [9] | [10] | [19]

Clc1cccc(N2CCNCC2)c1
not listed: [2] | [11] | [13] | [17] | [18]
inactive: all other assays above

BrCCCCCCBr
not listed: [4] | [13] | [14] | [15] | [16] | [17] | [19]
inactive: all other assays above

CC(C=O)Cc1ccc2c(c1)OCO2 (configuration not stated)
not listed: [12] | [17] | [19]
inactive: all other assays above

ClCC(Cl)Cl
not listed: [5] | [7] | [14] | [16] | [17]
inactive: all other assays above

CC(C)CC#N
not listed: [2]
inactive: all other assays above

Nc1n[nH]c(N)n1
active: [11] 15.6 µM
not listed: [15] | [19]
inactive: all other assays above

N#CCBr
not listed: [1] | [2] | [5] | [12] | [13]
inactive: all other assays above

CCOP(=S)(OCC)SCSc1ccc(Cl)cc1
not listed: [1] | [5] | [17]
inactive: all other assays above

O=C1CN2CCOC2(c2ccccc2Cl)c2cc(Cl)ccc2N1 (configuration not stated)
not listed: [2] | [4] | [6] | [12] | [14] | [19]
inactive: all other assays above
